mHTT-CaM PPI inh = mutant huntingtin-calmodulin interaction inhibitors – biochemical, AlphaScreen, primary screen. P42858. AlphaScreen His-mHTT/GST-CaM binding, luminescence. inhibition, % at 15 µM. 3.6% of 190,000 active;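 further: 0% = both proteins with DMSO and 100% = one protein alone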
Pf apPOL inh = Pf-apPOL inhibitors, biochemical, fluorescence | Plasmodium falciparum apicoplast DNA polymerase (apPOL) | Recombinant Pf-apPOL, molecular beacon fluorescence, 1.5 h | inhibition, % at 10 µM | 0.25% of 210,000 active | AID 1794808, 2022
* marks the source's active call; other numbers are inactive results; i = inactive; / = not tested or not shown. This is a sample that favours compounds with a hit; in the whole collection about 3.5% have one here. No stated cut-off is given here; in the data, active means inhibition above about 50%; inactive means the rest.

SMILES | mHTT-CaM PPI inh | Pf apPOL inh
Clc1ccccc1CN1CCCN(c2ncccc2-c2nc(C3CC3)no2)CC1 | -72.5 | 1.7
Nc1nc(/C=C/c2ccccc2)c([N+](=O)[O-])c(=O)[nH]1 | 18.0 | -10.8
COc1ccc(NC(=O)N2CCc3nc[nH]c3C2)c(OC)c1 | 13.1 | 73.1*
CC1CCCN(CC2CCN(S(=O)(=O)Cc3ccccc3F)CC2)C1 (stereo unspecified) | -2.6 | -7.1
CC12CCC3C(CCC4CCCCC43C)C1CCC2N (stereo unspecified) | 100.0* | -1.2
Cc1nc2ccccn2c1-c1csc(NCc2ccccc2)n1 | 36.0 | -3.3
O=C(c1cc2sc(Br)cc2n1CC1CCCCO1)N1CCCC1 (stereo unspecified) | 70.3* | -13.1
Cn1c(=O)n(Cc2ccc(Cl)c(Cl)c2)c2ccccc21 | 77.6* | -5.2
CCOc1cc(/C=C2\SC(=N)N(c3nccs3)C2=O)ccc1OCCN1CCOCC1 | 51.0* | -3.2
CC(C)(C)c1ccc(OCC(N)=S)cc1 | / | -1.4
CCOC(=O)c1c(Nc2ccccc2F)sc(C(=O)c2ccc(Cl)cc2)c1N | / | -1.2
O=C(C1CCCCC1)N1C[C@@H](n2cc(-c3ccc(F)cc3)nn2)[C@H](O)C[C@@H]1c1ccccc1 | -2.6 | -0.2
O=C1NC(=Nc2ccccc2Cl)S/C1=C\c1cccc([N+](=O)[O-])c1O | 44.0 | 5.8
O=[N+]([O-])c1ccc(Sc2ccsc2)c([N+](=O)[O-])c1 | 69.3* | /
Oc1cccc(C=Nc2c(-c3ccco3)nc3ccccn23)c1 | 49.0 | 8.5
CCN(CC)C(=O)CN1C(=O)C(=O)c2cc(Br)ccc21 | 97.3* | /
CCOC(=O)C(C)NC(=O)c1nc(-c2ccc(C)cc2)n2c1CCCCC2 (stereo unspecified) | 7.1 | 1.3
N#Cc1c(-c2ccccc2F)c(C#N)c2nc3ccccc3n2c1N | -15.0 | -3.0
C=CCNC(=O)Nc1nc2c(OC)ccc(OC)c2s1 | -8.0 | -0.4
O=C(CSc1nc2ccsc2c(=O)n1Cc1ccc2c(c1)OCO2)NC1CCCCC1 | -4.0 | 5.2
CCNC(=O)Nc1ccc(N2CCCN(Cc3cccc(F)c3)C2=O)cc1 | 2.4 | -1.2
Cc1ccccc1-n1nc2c(c1NC(=O)c1ccc(Cl)c([N+](=O)[O-])c1)CSC2 | 56.0* | -5.5
O=C(Nc1ccc(Br)cc1)C1CCN(c2cc(N3CCCC3)ncn2)CC1 | 20.7 | -7.4
CCOCC(=O)Nc1cc(-c2cc3ccccc3n2CC)[nH]n1 | 6.3 | -1.1
Cc1cccc(C)c1NC(=O)c1ccco1 | -9.0 | -6.0
SMILES | mHTT-CaM PPI inh | Pf apPOL inh
Cc1ccc(Oc2ccc(N(C)S(=O)(=O)c3ccc(OC(F)(F)F)cc3)cc2)nn1 | -16.6 | -2.8
COCC(=O)N1CCC2(CC1)SCC(=O)N2c1cccc(C)c1 | -1.9 | -2.8
CC(=O)N1CCC2(CC1)N=C(c1ccccc1)CC(c1cc(Cl)ccc1O)N2 (stereo unspecified) | 65.4* | 1.4
COc1ccc(C2Oc3ccc(Cl)cc3C3CC(c4ccco4)=NN32)cc1 (stereo unspecified) | 37.0 | -16.4
Cc1ccc2[nH]c3c(cc(NCCCO)c4c(=O)c5ccccc5c(=O)c43)oc2c1 | 60.0* | -5.7
CCC(=O)N1CCc2nc3c(Cl)cccc3c(C(=O)OC)c2C1 | 5.2 | 1.9
COc1ccc(CCNc2oc(COc3ccccc3C)nc2C#N)cc1 | 52.0* | -2.9
Nc1nc(-c2cc3cc(Cl)cc(Cl)c3oc2=O)cs1 | -16.0 | 0.0
O=C(NC1CCCC1)c1ccc2ncc3c(=O)n(-c4ccc(Cl)cc4)[nH]c3c2c1 | 86.5* | 5.4
Cc1ccccc1NC(=O)N1CC=C(c2cn(C(C)C)c3ncccc23)CC1 | 26.9 | -5.5
COc1ccccc1CC(=O)Nc1ccc(OC)c(OC)c1 | 0.0 | -8.7
COc1cc2nc(N(C)CC(=O)O)sc2cc1OC | 0.3 | 0.0
CNc1ccc([N+](=O)[O-])cc1-n1cc2c(=O)n(C)c(=O)n(C)c2c1 | 0.0 | -9.3
COc1ccc(NC(=O)c2c(NC(C)=O)sc3c2CCCC3)c(OC)c1 | -0.7 | -1.9
Fc1ccccc1C1C2=C(Nc3ncnn31)c1cc(Cl)ccc1OC2c1ccncc1 (stereo unspecified) | 21.0 | 0.6
Cc1ccc2cccc(OCc3ccccc3)c2n1 | -5.7 | 9.9
COc1cc(/C=C2\C(=O)ON=C2C)ccc1OCc1ccc(F)cc1 | 99.0* | -1.8
Cc1cc2nn(-c3ccccc3)nc2cc1N | 30.5 | -2.5
CC(C)CC(NC(=O)COc1ccc(Cl)cc1Cl)C(=O)O (stereo unspecified) | / | -2.0
Cc1cc(C)cc(NC(=O)c2cc3n(n2)CCCN(Cc2ccc(F)cc2)C3=O)c1 | 8.9 | 12.3
CC(C)(C)n1nc2c(c1NC(=O)CCc1ccccc1)CSC2 | 3.0 | 0.5
COc1ccc(NC(=O)N2CCc3c(c4ccccc4n3C)C2)cc1 | 50.9* | -3.6
c1nc(N2CCNCC2)c2sc3nc(N4CCOCC4)c4c(c3c2n1)CCCC4 | 14.0 | -9.9
O=C(O)c1cc2c3c(c1)C1C=CCC1C(c1ccccc1)N3CC1CC=CC21 (stereo unspecified) | 94.0* | 3.4
O=S(=O)(NC1CCCCC1)c1ccc2[nH]c3c(c2c1)CCCC3 | 86.7* | -4.9
SMILES | mHTT-CaM PPI inh | Pf apPOL inh
C=CCN1C(=O)/C(=C2/SC(N3CCCCC3)=NC2=O)c2cc(Br)ccc21 | 52.0* | -4.5
CCOC(=O)C1Oc2ccccc2C(C(=O)OC)=C1C(=O)OC (stereo unspecified) | 2.6 | -7.0
c1ccc2c(c1)c1ccccc1c1nc3nonc3nc21 | -4.0 | -1.7
CCC(=O)N1CCN(c2nc(C)nc3sc4c(c23)CCCC4)CC1 | 11.9 | -2.9
COc1ccc(Nc2nc(Cl)nc(NC(C)C)n2)cc1 | 6.0 | -3.4
Cc1cccc(NC(=O)N2CCC3(C2)Nc2cccnc2NC3=NCc2ccccc2)c1 (stereo unspecified) | -0.7 | -1.8
COc1cc(OC)c(OC)cc1C=C1Oc2cc(OC(=O)c3ccc4c(c3)OCO4)ccc2C1=O | 2.4 | -5.4
CC(=O)OCC1=COC(OC(=O)CC(C)C)C2C1=CC(OC(=O)CC(C)C)C21CO1 (stereo unspecified) | / | 23.0
CC1CCN(CN2C(=O)C(=Nc3cccc(F)c3)c3ccccc32)CC1 | 10.0 | -3.2
COc1ccccc1N1CCN(C(=O)c2ccc(Cl)c(Cl)c2)C(C)C1=O (stereo unspecified) | 14.1 | -6.0
Cc1ccc(NC(=O)c2cc(S(=O)(=O)N(C)Cc3ccccc3)ccc2F)cc1Cl | 0.0 | -6.5
COc1ccc(/C=c2\sc3n(c2=O)CN(c2ccc(C)cc2)CN=3)cc1 | -8.0 | -1.7
O=c1/c(=C/c2ccc(Br)c([N+](=O)[O-])c2)sc2nc3ccccc3n12 | -6.0 | 2.2
O=[N+]([O-])/C(C(Cl)=C(Cl)Cl)=C(/Cl)Sc1ccccc1 | 4.0 | -5.3
COCCn1cc2c3c(cccc31)CN(C(=O)c1ccc(F)c(F)c1)CC2 | 61.3* | -2.0
N/C(=N\OC(=O)COc1ccc(Cl)cc1)c1ccccn1 | i | -4.5

Source: PubChem BioAssay (University of Kansas High Throughput Screening Laboratory)
